Data: PubChem BioAssay

test system: Rat fibroblasts (CREF); test: Peg3 promoter luciferase inhibitors, potency, dose response, cell-based, HeLa, CREF/GAPDH counter-screen panel (AID 624167); conditions: CREF/GAPDH counter-screens; run 1, dose range 1, at 100 µM (top of the series)

Compound	inhibition [%]
CCOc1ccc(OCc2cccc(C(=O)O)c2)cc1	96.6
O=C(O)c1ccc(N/N=C/c2ccc3c(c2)OCO3)cc1	67.2
COc1ccc(C(=O)NNC(=O)c2ccccn2)cc1	100
CN(C)S(=O)(=O)c1ccc(-c2csc(N/N=C/c3ccc(O)cc3)n2)cc1	97.4
O=C(Nc1ccccc1C(=O)Nc1nnc(C(F)(F)F)s1)c1ccccc1	-3.72
C/C(=N\NC(=O)c1cc(C2CC2)nc2ccccc12)c1ccc(O)cc1O	31.4
COc1cc(NS(C)(=O)=O)ccc1Nc1c2ccccc2nc2ccccc12	86.1
CC1CCCN(c2ncnc3c2cnn3-c2ccc(Cl)cc2)C1 (stereo not drawn)	94
Cc1ccc(-c2nc(-c3ccccn3)no2)cc1Cl	99.3
COc1ccc(CCN2C(=O)C=CC2=O)cc1OC	99.5
Cc1cc(Br)ccc1NC(=O)CNC(=O)Cn1ncc(Cl)c(Cl)c1=O	48.9
CN(C)c1ccc(/C=C2\SC(=O)N(CCc3nnc(N)s3)C2=O)cc1	83
Cc1oc(-c2ccc3c(c2)OCCO3)cc1C(=O)O	84.4
O=C(NC(=O)c1ccccc1)Nc1ccccn1	95.3
O=C(COc1ccc(Cl)cc1Cl)Nc1ccccn1	101
O=C(CCl)N1c2ccccc2Sc2ccc3ccccc3c21	99.4
Cc1nc(SCC(=O)Nc2nc3ccccc3s2)c(C#N)c(C)c1C	97.8
CC(=O)NC(c1ccc(N(C)C)cc1)c1cc(Cl)c2cccnc2c1O (stereo not drawn)	-10.5
CCC(c1ccc(O)c(O)c1)C(CC)c1ccc(O)c(O)c1 (stereo not drawn)	100
CCSc1nc2ccccc2n1C(=O)/C=C\c1ccc(OC)c(OC)c1	46.8

Compound	inhibition [%]
O=C(O)c1ccc(N/N=C/c2ccc3nccnc3c2)cc1	58.2
O=C(Nc1nc2cc3c(cc2s1)OCCO3)c1ccco1	92.9
CCOc1ccc2c(ccc(/C=C/c3cc(C)c4cccnc4c3O)[n+]2C)c1	98.8
O=C(c1ccco1)N1CCN(C(c2ccccc2Cl)c2nnnn2Cc2cccs2)CC1 (stereo not drawn)	-23.5
CC(=O)N1CCCC(c2cc(C(=O)Nc3ccccc3)no2)C1 (stereo not drawn)	93.1
O=C(N/N=C/c1c(O)ccc2ccccc12)c1ccc(CO)nc1	54
CN=c1scc(-c2ccccc2F)n1/N=C/c1ccc[nH]1	100
Cc1nc(-c2ccc(NC(=O)c3ccco3)cc2)cs1	93.3
O=C(O)c1ccc(CN2C(=O)c3cccc4c([N+](=O)[O-])ccc(c34)C2=O)cc1	71.3
COc1cc(/C=C2\SC(=Nc3ccccc3OC)NC2=O)ccc1O	-38.3
Cc1cc(/C=N/Nc2ncnc(N)c2[N+](=O)[O-])c(C)n1-c1ccccc1	91.1
Cc1cc(C)c(C)c(S(=O)(=O)N2CCN(C(=O)c3cc(=O)[nH]c4ccccc34)CC2)c1C	34.6
CN(C)c1ccc(/C=C/c2ccc3c4ccccc4ccc3[n+]2-c2ccccc2)cc1	101
Clc1ccccc1/C=C/c1nc(-c2ccccn2)no1	89.2
Cc1cc(C2=NNC(=NC3CC3)SC2)c(C)n1-c1ccccc1F	96.9
CN(C(=O)COC(=O)/C=C/c1cccc([N+](=O)[O-])c1)C1CCS(=O)(=O)C1 (stereo not drawn)	6.76
CC(C)CCCCCCCCCCCCC(=O)NCC(=O)NC1C(O)C(O)C(Nc2ncnc3nc[nH]c23)OC1C(O)CO (stereo not drawn)	99.5
COC(CNC(=O)c1ccc2c3c(onc13)-c1ccccc1C2=O)OC	98.9
CCCC(=O)NC(c1ccc(Cl)cc1)c1ccc2cccnc2c1O (stereo not drawn)	12.3

test system: Rat fibroblasts (CREF); test: as above; conditions: CREF/GAPDH counter-screens; run 2, dose range 1, at 100 µM (top of the series)

Compound	inhibition [%]
CCOc1ccc(OCc2cccc(C(=O)O)c2)cc1	97.5
O=C(O)c1ccc(N/N=C/c2ccc3c(c2)OCO3)cc1	62.5
COc1ccc(C(=O)NNC(=O)c2ccccn2)cc1	98.5
CN(C)S(=O)(=O)c1ccc(-c2csc(N/N=C/c3ccc(O)cc3)n2)cc1	98.8
O=C(Nc1ccccc1C(=O)Nc1nnc(C(F)(F)F)s1)c1ccccc1	11.8
C/C(=N\NC(=O)c1cc(C2CC2)nc2ccccc12)c1ccc(O)cc1O	65.1
COc1cc(NS(C)(=O)=O)ccc1Nc1c2ccccc2nc2ccccc12	95.2
CC1CCCN(c2ncnc3c2cnn3-c2ccc(Cl)cc2)C1 (stereo not drawn)	96.6
Cc1ccc(-c2nc(-c3ccccn3)no2)cc1Cl	99.4
COc1ccc(CCN2C(=O)C=CC2=O)cc1OC	98.6
Cc1cc(Br)ccc1NC(=O)CNC(=O)Cn1ncc(Cl)c(Cl)c1=O	96.9
CN(C)c1ccc(/C=C2\SC(=O)N(CCc3nnc(N)s3)C2=O)cc1	82.3
Cc1oc(-c2ccc3c(c2)OCCO3)cc1C(=O)O	81.3
O=C(NC(=O)c1ccccc1)Nc1ccccn1	96.8
O=C(COc1ccc(Cl)cc1Cl)Nc1ccccn1	99.7
O=C(CCl)N1c2ccccc2Sc2ccc3ccccc3c21	99.6
Cc1nc(SCC(=O)Nc2nc3ccccc3s2)c(C#N)c(C)c1C	97
CC(=O)NC(c1ccc(N(C)C)cc1)c1cc(Cl)c2cccnc2c1O (stereo not drawn)	94.6
CCC(c1ccc(O)c(O)c1)C(CC)c1ccc(O)c(O)c1 (stereo not drawn)	97.1
CCSc1nc2ccccc2n1C(=O)/C=C\c1ccc(OC)c(OC)c1	91.8

Compound	inhibition [%]
O=C(O)c1ccc(N/N=C/c2ccc3nccnc3c2)cc1	45.3
O=C(Nc1nc2cc3c(cc2s1)OCCO3)c1ccco1	95.1
CCOc1ccc2c(ccc(/C=C/c3cc(C)c4cccnc4c3O)[n+]2C)c1	98.5
O=C(c1ccco1)N1CCN(C(c2ccccc2Cl)c2nnnn2Cc2cccs2)CC1 (stereo not drawn)	-17.6
CC(=O)N1CCCC(c2cc(C(=O)Nc3ccccc3)no2)C1 (stereo not drawn)	92
O=C(N/N=C/c1c(O)ccc2ccccc12)c1ccc(CO)nc1	47.6
CN=c1scc(-c2ccccc2F)n1/N=C/c1ccc[nH]1	100
Cc1nc(-c2ccc(NC(=O)c3ccco3)cc2)cs1	95.8
O=C(O)c1ccc(CN2C(=O)c3cccc4c([N+](=O)[O-])ccc(c34)C2=O)cc1	98.6
COc1cc(/C=C2\SC(=Nc3ccccc3OC)NC2=O)ccc1O	-20.9
Cc1cc(/C=N/Nc2ncnc(N)c2[N+](=O)[O-])c(C)n1-c1ccccc1	93.5
Cc1cc(C)c(C)c(S(=O)(=O)N2CCN(C(=O)c3cc(=O)[nH]c4ccccc34)CC2)c1C	90.5
CN(C)c1ccc(/C=C/c2ccc3c4ccccc4ccc3[n+]2-c2ccccc2)cc1	100
Clc1ccccc1/C=C/c1nc(-c2ccccn2)no1	76.1
Cc1cc(C2=NNC(=NC3CC3)SC2)c(C)n1-c1ccccc1F	97.5
CN(C(=O)COC(=O)/C=C/c1cccc([N+](=O)[O-])c1)C1CCS(=O)(=O)C1 (stereo not drawn)	36.6
CC(C)CCCCCCCCCCCCC(=O)NCC(=O)NC1C(O)C(O)C(Nc2ncnc3nc[nH]c23)OC1C(O)CO (stereo not drawn)	9.65
COC(CNC(=O)c1ccc2c3c(onc13)-c1ccccc1C2=O)OC	100
CCCC(=O)NC(c1ccc(Cl)cc1)c1ccc2cccnc2c1O (stereo not drawn)	28.1
